Source: PubChem BioAssay (several laboratories)
The list is not random: actives were taken first. Their share in the collection is about 4.7%.
ALR inh – inhibitors of human ALR sulfhydryl oxidase, primary screen, biochemical, H2O2 detection, HRP-luminol luminescence, single point | 290,000 tested, 3.8% active | FAD-linked sulfhydryl oxidase ALR (Homo sapiens), P55789 | purified ALR, DTT oxidation | inhibition, % (concentration not given with the values) | AID 485317, 2010;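 active means mean replicate inhibition above about 79%, with every replicate also reaching it, limit read from the data; inconclusive means only one of the two criteria met; inactive means mean below limit and not every replicate reaching it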
Target sequence (P55789 whole entry, looked up): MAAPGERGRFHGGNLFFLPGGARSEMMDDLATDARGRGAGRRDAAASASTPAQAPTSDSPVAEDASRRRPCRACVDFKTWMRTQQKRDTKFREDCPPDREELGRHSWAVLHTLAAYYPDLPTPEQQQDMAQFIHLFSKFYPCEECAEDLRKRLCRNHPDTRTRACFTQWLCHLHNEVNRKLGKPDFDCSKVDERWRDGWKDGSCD
PABP1 MLLE inh – inhibitors of PABP1 MLLE–PAM2 peptide binding, primary screen, biochemical, fluorescence polarization, FITC-PAM2, GST-MLLE. Polyadenylate-binding protein 1 (Homo sapiens), P11940. inhibition, % at 20 µM. 360,000 tested, 0.36% active. AID 588489, 2011; in the data active means inhibition above about 35%, passing the limit was not always enough;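 further: plate controls were DMSO wells with GST-MLLE for no effect and wells lacking GST-MLLE protein for full effect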
eIF4H inh – human eIF4H binding inhibitors, primary screen, translation initiation inhibitor project, biochemical, uHTS, fluorescence polarization; Eukaryotic translation initiation factor 4H (Homo sapiens), Q15056; eIF4H fluorescence polarization binding assay; inhibition, % at 35 µM; 290,000 tested, 0.94% active; AID 2012, 2009;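 further: calls also rest on retests at 20 µM and on dose response follow-up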
UBC9 SUMO inh – inhibitors of in vitro SUMOylation cascade, primary screen, biochemical, HTRF, uHTS; SUMO-conjugating enzyme UBC9 (Homo sapiens), P63279; HTRF SUMOylation assay, SAE1/SAE2 + UBC9; inhibition, % at 35 µM; 290,000 tested, 0.36% active; AID 2006, 2009; in the data active means inhibition above about 50%, passing the limit was not always enough; inconclusive means no clear call, values can overlap the other calls
Target sequence (P63279 whole entry, looked up): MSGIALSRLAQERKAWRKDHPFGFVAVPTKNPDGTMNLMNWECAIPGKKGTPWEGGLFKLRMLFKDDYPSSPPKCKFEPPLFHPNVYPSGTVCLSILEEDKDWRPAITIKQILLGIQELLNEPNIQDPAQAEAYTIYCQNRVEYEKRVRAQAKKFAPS
Efflux pump mplx – inhibitors of Candida efflux pumps in yeast, primary screen, S. cerevisiae, Nile Red, multiplex; S. cerevisiae Candida pump triplex; inhibition, % at 10 µM; 330,000 tested, 0.44% active;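 active means plate passing quality check with inhibition over a set limit, or well fluorescence over plate mean plus 4 SD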;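 further: Nile Red retained in pooled yeast measured as flow cytometry median fluorescence; 0% = buffer negative control and 100% = Enniatin B positive control; higher means more Nile Red kept so more efflux inhibition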
PABP FP inh – PABP poly(A) RNA binding inhibitors, primary screen, biochemical, fluorescence polarization, uHTS. Polyadenylate-binding protein 1 (Homo sapiens), P11940. inhibition, % at 35 µM. 290,000 tested, 1% active. AID 2014, 2009;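 further: calls also rest on retests at 20 µM and on dose response follow-up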
Starred values were filed as active, the others as inactive; ? = inconclusive; . = no result shown; + = active, no number. Unless noted, how the calls were made is not given here.

SMILES | ALR inh | PABP1 MLLE inh | eIF4H inh | UBC9 SUMO inh | Efflux pump mplx | PABP FP inh
Cc1nc(NC(N)=S)sc1C(=O)Nc1ccccc1 | 15 | 41* | 1 | 29 | 0 | -2
O=c1oc(-c2cccnc2)nc2ccccc12 | . | -2 | 5 | 11 | 0 | -6
CCCn1c2ccc(/C(C)=N\O)cc2c2cc(/C(C)=N/O)ccc21 | 98* | 2 | -13 | 11 | 0 | 0
COC(=O)c1cc(CNC(=O)c2ccc(N3CCCC3)c([N+](=O)[O-])c2)ccc1OC | 2 | 4 | 22 | 12 | 0 | 54*
COc1ccc(S(=O)(=O)N2CCCCC2)cc1NC(=O)Cc1ccsc1 | -3 | -3 | . | . | 0 | .
O=C(NNC(=S)Nc1cccc(Cl)c1)c1ccccc1OC(F)F | . | 18 | 6 | -13 | 0 | 5
CCc1ccc(S(=O)(=O)/N=C2\C=C(NS(=O)(=O)c3ccccc3)C(=O)c3ccccc32)cc1 | . | 11 | -7 | 17 | . | 18
CC(Oc1ccc(Br)cc1)C(=O)NCCCN1CCCC1=O (stereo unspecified) | -1 | -9 | . | . | 0 | .
COc1ccccc1C(C)NC(=O)CCNC(=O)c1ccc(Cl)cc1 (stereo unspecified) | . | 24 | . | . | 0 | .
CCC(=O)NNC(=S)NC(=O)c1ccc(C)cc1 | 99* | 3 | 0 | 2 | 0 | -1
CCN(C[C@H]1N[C@@](C)(C(=O)OC)[C@H]2C(=O)N(C)C(=O)[C@@H]12)S(=O)(=O)c1ccc(F)cc1 | . | 4 | . | . | 0 | .
CCN(CC)c1c(C)nc2ccc(C(=O)N3CCN(C(=O)c4ccco4)CC3)cn12 | . | 3 | . | . | . | .
Nc1nc(SCc2ccc(Cl)cc2Cl)ns1 | 99* | -1 | 2 | -80 | 0 | -6
Cc1ccc(-n2c(N)c(C(=O)N3CCCCC3)sc2=S)cc1 | 8 | 21 | 5 | 18 | 0 | 0
COc1ccc(NC(=O)CSc2ccccn2)cc1 | -26 | -6 | -5 | 11 | 0 | 4
COc1cccc(C2=CC(=O)CC(C)(C)C2)c1OC | 4 | 12 | . | . | 0 | .
CCN(CC1CCCO1)C(=O)C1CCN(C2CCN(Cc3ccccc3C)CC2)CC1 (stereo unspecified) | 1 | -17 | -2 | 8 | 0 | -1
COc1ccccc1NC(=S)NC(=O)/C=C/c1ccco1 | 54 | -1 | 77 | 28 | 0 | 5.9*
O=C1CC(c2ccc(Cl)cc2)CC(=O)C1CS(=O)(=O)c1ccccc1 (stereo unspecified) | 17 | 31 | -4 | -8 | 0 | 10
NC(=O)CC(NC(=O)c1ccc(Br)cc1)c1ccc(NC2CCCCCCC2)c([N+](=O)[O-])c1 (stereo unspecified) | 4 | -22 | 12 | 24 | 0 | -9
N#CC(C#N)=Cc1cc2ccccc2nc1N1CCOCC1 | 95* | -105 | 12 | -5 | 0 | 6
O=S1(=O)CC2N=C(N(Cc3ccc(F)cc3Cl)c3ccccc3F)SC2C1 (stereo unspecified) | 98* | 11 | -9 | -16 | 0 | -4
Cn1c(=O)[nH]c(=O)c2c1[nH]c(=S)n2Cc1ccc(Cl)cc1 | 99* | -47 | -2 | 2 | 0 | 14
O=C(N/N=C/c1c(O)n(Cc2ccccc2)c(=O)c2ccccc12)c1cccnc1 | 98* | -121 | 13 | -4 | 0 | 3
COc1cc(NC(=O)CN2C(=O)C(c3ccccc3)=NC2(C)C)cc(OC)c1 | 97* | 5 | -7 | 1 | 0 | -11
SMILES | ALR inh | PABP1 MLLE inh | eIF4H inh | UBC9 SUMO inh | Efflux pump mplx | PABP FP inh
Cc1cc(C)c(NC(=S)N(CCCN2CCN(C)CC2)Cc2cccs2)c(C)c1 | . | 5 | -2 | 5 | 0 | 4
Cc1cc(C)n(CC2CC(=O)N(c3ccc(F)c(Cl)c3)C2=O)n1 (stereo unspecified) | -1 | 2 | 4 | -4 | 0 | 1
O=C1/C(=C/c2ccccc2)CCc2ccc(Cl)nc21 | . | 8 | . | . | . | .
CC(=O)NC12CC3CC(C1)CC(C(=O)Nc1ccc(C)c(S(=O)(=O)N4CCCCCC4)c1)(C3)C2 | . | 2 | . | . | . | .
CC(=O)Nc1cccc(-c2nn[nH]n2)c1 | . | -6 | 1 | 12 | 0 | 0
Cc1ccc(C(=O)NC(=S)Nc2cccc(-c3nc4ccccc4s3)c2)cc1 | 0 | 41* | 10 | 8 | 0 | -6
CSc1ccc(CN(C)CC(=O)Nc2ccc(NC(C)=O)cc2)cc1 | -6 | -20 | 0 | 9 | 0 | -12
COc1ccc(C(=O)CC(C(=O)O)c2ccc(OC)c(OC)c2)cc1OC (stereo unspecified) | . | -7 | . | . | . | .
CCN(C[C@H]1N[C@@](Cc2ccccc2)(C(=O)OC)[C@H]2C(=O)N(Cc3ccccc3)C(=O)[C@@H]12)C(=O)Nc1ccc(C(F)(F)F)cc1 | -2 | 0 | . | . | 0 | .
COc1ccc(-c2nc(CS(=O)(=O)CC(=O)NCCc3cc(OC)ccc3OC)c(C)o2)cc1 | 99* | 2 | -8 | 12 | 0 | 0
Cn1c(O)c(/C=N/Nc2ccccc2)c(=O)n(C)c1=O | 100* | 20 | -7 | -3 | 0 | -1
O=C(CNC1CCCC1)Nc1ccc(N2CCCCCC2)cc1 | . | -5 | 1 | 0 | 0 | 8
O=C(COC(=O)c1ccncc1)Nc1cc(Cl)ccc1Cl | -7 | 0 | -8 | 2 | 0 | 4
Cc1ccc(N=Nc2c(=O)[nH]n3c(C)cc(C)nc23)cc1 | 9 | -3 | 20 | -17 | 0 | 15
CC1Cc2nc(SCC(N)=O)n(C)c(=O)c2S1 (stereo unspecified) | 1 | 1 | 0 | 1 | 0 | -2
CC(C(=O)NC(=O)NC1CCCCC1)N1CCN(c2ccccn2)CC1 (stereo unspecified) | -10 | 7 | -2 | 6 | 0 | -4
CC1=CC(C#N)(C#N)C(C#N)(C#N)C(c2ccccc2)N1 (stereo unspecified) | -33 | . | 102* | -14 | 0 | 102*
COc1ccc(N(CC(=O)N2CCN(c3cccc(Cl)c3)CC2)S(=O)(=O)c2c(C)noc2C)cc1 | 2 | 9 | 8 | -8 | 0 | -5
CC1=Nc2ccccc2N=C(NC(=O)c2ccccc2)C1c1ccc(Cl)cc1 (stereo unspecified) | 0 | -6 | -6 | -24 | 0 | 1
Cc1nnc(Nc2ccc(O)cc2)[nH]c1=O | 99* | -11 | 23 | 7 | 0 | 7
COc1cc(C=C(c2nc3ccccc3s2)c2nc3ccccc3s2)cc(OC)c1O | . | -31 | 52* | 6 | 0 | +
COc1ccccc1NC(=O)CSc1c2c(nc3ccccc13)CCC2 | 99* | 18 | 7 | 14 | 0 | -13
O=C(O)c1ccc(CSCc2ccco2)cc1 | 97* | 27 | 14 | -6 | 0 | 3
Cc1n[nH]c(=S)n(NC(=O)/C=C/C(=O)Nn2c(=S)[nH]nc(C)c2=O)c1=O | . | 10 | 92* | 99* | . | 86*
CCn1c(SCC(=O)Nc2ccc(OC)c(OC)c2)nc2c(c1=O)SCC2 | 99* | -5 | -2 | 12 | 0 | -10
Cc1cccc(-n2c(O)c(/C=N/NC(=O)c3ccccc3Cl)c3ccccc3c2=O)n1 | 96* | -24 | 6 | -18 | 0 | 4
CCOc1ccc(NC(=O)CSc2nnc(CNC(=O)c3ccco3)o2)cc1 | -1 | -13 | 2 | -26 | 0 | 8
O=C1c2cc(O)c(O)cc2S(=O)(=O)C1c1ccccc1 (stereo unspecified) | 99* | 7 | . | . | 0 | .
